Experimental data reported in the supplement of paper PMC11732987, “Enantioselective OTUD7B fragment discovery through chemoproteomics screening and high-throughput optimisation” (Communications Chemistry, 2025).

What was measured:
Test in all cases: log2 ratio of Biotin-Ahx-Ub-VS probe labelling (fragment/DMSO); higher = less target engagement (more negative = stronger competition), active = hit call of the paper (q ≤ 0.05, log2 ratio ≤ -1)
Conditions in all cases: compound concentration: 200 uM; treatment time: 3 h
OTUD6B = target: T1, OTUD6B (UniProt Q8N6M0)
T1 sequence (whole entry): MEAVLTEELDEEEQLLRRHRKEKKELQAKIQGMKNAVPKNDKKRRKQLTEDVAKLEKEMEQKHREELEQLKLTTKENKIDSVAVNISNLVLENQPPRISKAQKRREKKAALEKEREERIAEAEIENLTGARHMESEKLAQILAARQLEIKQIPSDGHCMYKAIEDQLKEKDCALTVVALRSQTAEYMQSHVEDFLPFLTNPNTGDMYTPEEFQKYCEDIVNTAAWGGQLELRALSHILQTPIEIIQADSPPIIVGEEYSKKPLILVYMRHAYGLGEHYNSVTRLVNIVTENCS
Summary of the method: (§1)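 Fragment (200 µM) or vehicle was incubated for 3 h with triplicate HEK293T lysate samples of 495 µg, which were then treated with Biotin-Ahx-Ub-VS at 0.5 µM final for 1 h. Labelled DUBs were enriched on NeutrAvidin, digested with LysC and trypsin, and analysed by diaPASEF LC-MS/MS. Values are average log2 fragment/vehicle ratios from an unpaired t-test on global-median-normalised Spectronaut label-free quantities, using proteins with ≥2 unique peptides.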

OTUD7B = target: T2, OTUD7B (UniProt Q6GQQ9)
T2 sequence (whole entry): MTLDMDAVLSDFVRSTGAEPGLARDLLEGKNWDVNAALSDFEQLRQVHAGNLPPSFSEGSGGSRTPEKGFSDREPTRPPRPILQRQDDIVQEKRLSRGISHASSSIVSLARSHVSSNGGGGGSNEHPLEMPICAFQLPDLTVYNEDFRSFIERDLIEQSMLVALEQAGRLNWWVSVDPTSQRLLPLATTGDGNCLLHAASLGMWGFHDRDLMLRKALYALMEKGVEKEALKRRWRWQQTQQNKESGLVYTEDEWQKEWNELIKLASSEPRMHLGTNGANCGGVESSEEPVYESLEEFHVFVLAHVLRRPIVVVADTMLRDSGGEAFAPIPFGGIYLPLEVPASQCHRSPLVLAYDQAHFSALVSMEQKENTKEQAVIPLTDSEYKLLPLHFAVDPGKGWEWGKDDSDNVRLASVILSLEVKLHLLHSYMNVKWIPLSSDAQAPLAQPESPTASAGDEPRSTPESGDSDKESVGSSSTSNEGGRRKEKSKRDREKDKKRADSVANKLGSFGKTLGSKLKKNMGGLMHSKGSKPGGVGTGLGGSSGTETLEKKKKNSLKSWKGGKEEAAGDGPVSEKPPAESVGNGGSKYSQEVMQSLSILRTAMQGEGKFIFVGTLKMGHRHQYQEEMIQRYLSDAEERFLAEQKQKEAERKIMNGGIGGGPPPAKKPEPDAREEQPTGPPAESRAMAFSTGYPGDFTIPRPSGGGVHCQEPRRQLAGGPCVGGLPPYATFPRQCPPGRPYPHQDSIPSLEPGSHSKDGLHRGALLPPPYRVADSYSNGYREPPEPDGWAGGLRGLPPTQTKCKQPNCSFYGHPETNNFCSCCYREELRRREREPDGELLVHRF
Summary of the method: as §1

PRPF8 = PRPF8 (UniProt Q6P2Q9)
Summary of the method: as §1

PSMD7 = target: T3, PSMD7 (UniProt P51665)
T3 sequence (whole entry): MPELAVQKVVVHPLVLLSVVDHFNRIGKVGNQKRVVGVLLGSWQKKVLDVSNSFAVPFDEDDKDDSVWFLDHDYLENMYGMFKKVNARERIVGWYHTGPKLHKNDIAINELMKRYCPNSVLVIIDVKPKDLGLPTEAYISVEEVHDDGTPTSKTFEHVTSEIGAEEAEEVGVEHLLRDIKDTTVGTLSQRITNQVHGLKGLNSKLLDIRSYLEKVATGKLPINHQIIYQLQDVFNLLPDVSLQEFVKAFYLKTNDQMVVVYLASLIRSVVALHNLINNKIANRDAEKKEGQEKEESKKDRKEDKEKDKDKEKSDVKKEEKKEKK
Summary of the method: as §1

UCHL1 = UCHL1 (UniProt P09936)
Summary of the method: as §1

UCHL3 = target: T4, UCHL3 (UniProt P15374)
T4 sequence (whole entry): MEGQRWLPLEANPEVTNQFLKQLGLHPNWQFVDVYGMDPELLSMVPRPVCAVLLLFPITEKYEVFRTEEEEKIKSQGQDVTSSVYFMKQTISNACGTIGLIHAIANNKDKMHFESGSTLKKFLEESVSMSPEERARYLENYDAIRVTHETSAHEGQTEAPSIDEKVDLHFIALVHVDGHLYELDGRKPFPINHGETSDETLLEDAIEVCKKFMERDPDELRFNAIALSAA
Summary of the method: as §1

UCHL5 = target: T5, UCHL5 (UniProt Q9Y5K5)
T5 sequence (whole entry): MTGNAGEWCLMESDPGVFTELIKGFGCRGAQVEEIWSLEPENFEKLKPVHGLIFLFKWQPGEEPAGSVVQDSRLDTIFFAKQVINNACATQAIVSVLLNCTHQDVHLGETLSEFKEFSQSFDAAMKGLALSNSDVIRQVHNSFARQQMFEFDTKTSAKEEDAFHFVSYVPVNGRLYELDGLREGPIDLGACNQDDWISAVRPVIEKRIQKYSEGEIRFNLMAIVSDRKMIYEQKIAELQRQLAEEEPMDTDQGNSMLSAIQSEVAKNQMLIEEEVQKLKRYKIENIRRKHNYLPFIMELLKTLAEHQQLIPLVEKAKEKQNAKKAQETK
Summary of the method: as §1

USP10 = USP10 (UniProt Q14694)
Summary of the method: as §1

USP15 = target: T6, USP15 (UniProt Q9Y4E8)
T6 sequence (whole entry): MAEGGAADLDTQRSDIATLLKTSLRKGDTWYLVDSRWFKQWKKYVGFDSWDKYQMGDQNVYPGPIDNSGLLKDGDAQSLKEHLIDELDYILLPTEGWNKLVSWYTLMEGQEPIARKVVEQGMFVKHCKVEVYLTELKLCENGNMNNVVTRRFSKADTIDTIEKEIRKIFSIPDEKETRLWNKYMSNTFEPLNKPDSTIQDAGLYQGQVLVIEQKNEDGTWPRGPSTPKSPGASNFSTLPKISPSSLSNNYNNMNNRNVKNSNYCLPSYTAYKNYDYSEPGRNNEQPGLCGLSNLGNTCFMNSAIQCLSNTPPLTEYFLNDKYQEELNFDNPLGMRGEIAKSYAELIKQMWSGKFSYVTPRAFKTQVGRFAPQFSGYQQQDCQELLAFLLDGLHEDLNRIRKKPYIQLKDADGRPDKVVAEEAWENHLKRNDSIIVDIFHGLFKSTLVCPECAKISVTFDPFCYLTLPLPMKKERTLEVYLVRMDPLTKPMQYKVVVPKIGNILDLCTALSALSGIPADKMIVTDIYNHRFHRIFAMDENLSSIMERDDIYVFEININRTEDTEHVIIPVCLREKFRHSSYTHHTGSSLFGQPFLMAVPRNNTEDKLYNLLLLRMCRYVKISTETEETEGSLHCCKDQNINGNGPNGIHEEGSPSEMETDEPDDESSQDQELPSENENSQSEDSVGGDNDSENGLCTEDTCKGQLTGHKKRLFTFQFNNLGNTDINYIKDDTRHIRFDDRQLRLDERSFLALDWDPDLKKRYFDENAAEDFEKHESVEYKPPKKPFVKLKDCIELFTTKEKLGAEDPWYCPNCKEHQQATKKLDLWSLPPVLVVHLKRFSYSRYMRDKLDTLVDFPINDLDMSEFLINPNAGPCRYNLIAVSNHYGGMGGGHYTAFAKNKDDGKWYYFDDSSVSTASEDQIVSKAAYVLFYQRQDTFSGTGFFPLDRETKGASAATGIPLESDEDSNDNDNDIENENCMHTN
Summary of the method: as §1

USP16 = USP16 (UniProt Q9Y5T5)
Summary of the method: as §1

Measured: log2 ratio of Biotin-Ahx-Ub-VS probe labelling

Chain of USP16 (Q9Y5T5 whole entry, looked up): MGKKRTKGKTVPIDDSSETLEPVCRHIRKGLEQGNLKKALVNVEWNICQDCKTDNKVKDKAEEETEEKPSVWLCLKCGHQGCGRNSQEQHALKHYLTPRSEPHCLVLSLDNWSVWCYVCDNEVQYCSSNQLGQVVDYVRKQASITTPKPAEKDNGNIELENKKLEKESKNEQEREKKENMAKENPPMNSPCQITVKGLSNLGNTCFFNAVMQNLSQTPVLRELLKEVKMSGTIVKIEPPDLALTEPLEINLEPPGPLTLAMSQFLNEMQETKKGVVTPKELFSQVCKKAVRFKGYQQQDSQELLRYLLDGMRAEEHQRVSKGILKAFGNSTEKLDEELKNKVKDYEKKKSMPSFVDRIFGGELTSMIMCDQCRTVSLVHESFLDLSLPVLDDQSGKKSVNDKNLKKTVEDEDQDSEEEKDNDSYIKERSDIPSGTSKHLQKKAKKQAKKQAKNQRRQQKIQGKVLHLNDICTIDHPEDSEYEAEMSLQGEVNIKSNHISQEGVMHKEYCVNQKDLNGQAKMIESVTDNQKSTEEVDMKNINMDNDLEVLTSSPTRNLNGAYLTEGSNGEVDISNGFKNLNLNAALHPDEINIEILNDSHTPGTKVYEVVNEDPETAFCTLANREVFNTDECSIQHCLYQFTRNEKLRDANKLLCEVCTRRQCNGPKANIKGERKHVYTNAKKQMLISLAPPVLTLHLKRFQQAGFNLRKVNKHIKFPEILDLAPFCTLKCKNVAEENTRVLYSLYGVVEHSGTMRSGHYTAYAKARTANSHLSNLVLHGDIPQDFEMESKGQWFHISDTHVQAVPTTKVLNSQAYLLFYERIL
Chain of USP10 (Q14694 whole entry): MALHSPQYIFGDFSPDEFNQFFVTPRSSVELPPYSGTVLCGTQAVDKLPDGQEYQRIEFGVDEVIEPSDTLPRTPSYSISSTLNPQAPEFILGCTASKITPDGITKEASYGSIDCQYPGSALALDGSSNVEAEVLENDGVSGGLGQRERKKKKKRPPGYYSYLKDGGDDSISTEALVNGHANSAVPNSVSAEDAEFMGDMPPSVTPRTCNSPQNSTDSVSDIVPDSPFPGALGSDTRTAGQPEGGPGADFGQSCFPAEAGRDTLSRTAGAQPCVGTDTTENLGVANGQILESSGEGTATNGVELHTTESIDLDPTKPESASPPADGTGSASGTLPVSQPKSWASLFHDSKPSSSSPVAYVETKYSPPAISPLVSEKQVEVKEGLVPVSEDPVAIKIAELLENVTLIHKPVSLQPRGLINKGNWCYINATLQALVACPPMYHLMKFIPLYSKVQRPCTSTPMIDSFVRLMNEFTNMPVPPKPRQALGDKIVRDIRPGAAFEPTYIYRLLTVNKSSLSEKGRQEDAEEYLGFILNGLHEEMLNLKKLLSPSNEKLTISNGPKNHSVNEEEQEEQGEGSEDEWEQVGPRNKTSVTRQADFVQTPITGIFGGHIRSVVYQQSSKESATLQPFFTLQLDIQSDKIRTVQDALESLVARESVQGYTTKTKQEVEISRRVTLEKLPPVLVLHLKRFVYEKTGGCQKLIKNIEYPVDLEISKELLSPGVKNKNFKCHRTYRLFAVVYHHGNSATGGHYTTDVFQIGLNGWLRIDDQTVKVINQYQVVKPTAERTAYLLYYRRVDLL
Chain of UCHL1 (P09936 whole entry, looked up): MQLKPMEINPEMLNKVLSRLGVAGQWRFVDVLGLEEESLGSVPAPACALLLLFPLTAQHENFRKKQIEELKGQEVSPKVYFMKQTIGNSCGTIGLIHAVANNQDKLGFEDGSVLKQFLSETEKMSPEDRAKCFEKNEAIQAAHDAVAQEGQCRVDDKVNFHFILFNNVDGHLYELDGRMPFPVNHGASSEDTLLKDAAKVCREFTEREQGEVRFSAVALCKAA

Cc1ccc(CN(C)C(=O)CCl)o1
inactive: OTUD6B 0.0695 | OTUD7B -0.158 | PRPF8 -0.0488 | PSMD7 0.0152 | UCHL3 0.611 | UCHL5 -0.238 | USP10 -0.157 | USP15 -0.201 | USP16 -0.0354
active: UCHL1 -1.38
